The whole screen tested about 2,700 compounds, of which about 160 (5.9%) showed an effect of 50% or more. The full list was thinned out, with strong results kept by preference.
Target: Nonstructural protein 3 (Zika virus) (UniProt A0A024AXB9)
[1] = PRVABC59, Concentration 50.0 uM, Number of replicates 1.0
[2] = PRVABC59, Concentration 15.0 uM, Number of replicates 1.0

Sequence of Nonstructural protein 3 (Zika virus) (A0A024AXB9 as listed by the source): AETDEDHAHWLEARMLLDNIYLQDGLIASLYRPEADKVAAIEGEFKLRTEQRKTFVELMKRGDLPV

O=Cc1ccc(N2CCC(C(=O)NCCc3cc(F)cc(F)c3)CC2)cc1
inhibition [1]: 19.3%

N#Cc1cccc(NC(=O)c2cccc(OCc3c(Cl)cccc3Cl)c2)c1
inhibition (PRVABC59, Concentration 49.5 uM, Number of replicates 2.0, Standard deviation 1.7651619405536074 %): 6.21%
inhibition (PRVABC59, Concentration 99.01 uM, Number of replicates 2.0, Standard deviation 1.834624667346594 %): 10%
inhibition (PRVABC59, Concentration 198.0 uM, Number of replicates 2.0, Standard deviation 2.6293560952864428 %): 8.42%

O=C(NCc1ccccc1Oc1ccccc1)c1cc(Cl)ccc1NS(=O)(=O)c1ccc(Oc2ccccc2Cl)cc1
inhibition [2]: 15.7%

O=Cc1ccc(N2CCC(C(=O)NCCN3C(=O)CSC3=O)CC2)cc1
inhibition [1]: 24.5%

Cc1cc(CO)c2cccc(NC(=O)CCC3CCNCC3)c2n1
inhibition (PRVABC59, Concentration 49.95 uM, Number of replicates 2.0, Standard deviation 0.05519955890732387 %): 98.6%
inhibition (PRVABC59, Concentration 99.9 uM, Number of replicates 2.0, Standard deviation 0.045159842417240824 %): 96.7%

Cc1cc(CO)c2cccc(NC(=O)C[C@H]3CCCN3)c2n1
inhibition (PRVABC59, Concentration 49.95 uM, Number of replicates 2.0, Standard deviation 2.649580260544395 %): 3.54%
inhibition (PRVABC59, Concentration 99.9 uM, Number of replicates 2.0, Standard deviation 2.639543831508496 %): 13.9%

Cc1cc(CO)c2cccc(NC(=O)Cc3c(C)c4c(=O)[nH]n(C)c4[nH]c3=O)c2n1
inhibition (PRVABC59, Concentration 49.95 uM, Number of replicates 2.0, Standard deviation 0.16559867672197162 %): 15%
inhibition (PRVABC59, Concentration 99.9 uM, Number of replicates 2.0, Standard deviation 1.570678848435362 %): 29.8%

Cc1cc(CO)c2cccc(NCC3CCNCC3)c2n1
inhibition (PRVABC59, Concentration 99.9 uM, Number of replicates 2.0, Standard deviation 2.951218090372617 %): -5.37%

Cc1cc(CO)c2cccc(Cc3cccc(NC(=O)CCC4CCNCC4)c3)c2n1
inhibition (PRVABC59, Concentration 49.95 uM, Number of replicates 2.0, Standard deviation 0.07125447361688171 %): 70.2%
inhibition (PRVABC59, Concentration 99.9 uM, Number of replicates 2.0, Standard deviation 0.2799306012648679 %): 94.6%

Cc1cc(CO)c2cccc(Cc3cccc(NC(=O)CNC4CC4)c3)c2n1
inhibition (PRVABC59, Concentration 49.95 uM, Number of replicates 2.0, Standard deviation 2.20382385319093 %): -2.08%
inhibition (PRVABC59, Concentration 99.9 uM, Number of replicates 2.0, Standard deviation 2.3107066172874657 %): 1.16%

Cc1cc(CO)c2cccc(NC(=O)CC3CCNCC3)c2n1
inhibition (PRVABC59, Concentration 49.95 uM, Number of replicates 2.0, Standard deviation 2.2586421938534733 %): 41.5%
inhibition (PRVABC59, Concentration 99.9 uM, Number of replicates 2.0, Standard deviation 1.48045087514324 %): 81%

Cc1cc(CO)c2cccc(NC(=O)CC3CNC3)c2n1
inhibition (PRVABC59, Concentration 49.95 uM, Number of replicates 2.0, Standard deviation 1.5957700474656553 %): -6.72%
inhibition (PRVABC59, Concentration 99.9 uM, Number of replicates 2.0, Standard deviation 1.1039918524960535 %): -6.98%

Cc1cc(CO)c2cccc(Cc3cccc(NC(=O)C[C@H]4CCCN4)c3)c2n1
inhibition (PRVABC59, Concentration 49.95 uM, Number of replicates 2.0, Standard deviation 0.1706171862678608 %): -9.82%

Cc1cc(CO)c2cccc(Cc3ccccc3NC(=O)CCC3CCNCC3)c2n1
inhibition (PRVABC59, Concentration 49.95 uM, Number of replicates 2.0, Standard deviation 0.020358613704702253 %): 4.96%
inhibition (PRVABC59, Concentration 99.9 uM, Number of replicates 2.0, Standard deviation 1.9188023762412802 %): 26.8%

Cc1cc(CO)c2cccc(Cc3ccccc3NC(=O)Cc3c(C)c4c(=O)[nH]n(C)c4[nH]c3=O)c2n1
inhibition (PRVABC59, Concentration 49.95 uM, Number of replicates 2.0, Standard deviation 2.3870518401485845 %): 19.5%
inhibition (PRVABC59, Concentration 99.9 uM, Number of replicates 2.0, Standard deviation 1.6185118125725577 %): 39.4%

Cc1cc(CO)c2cccc(Cc3cccc(NC(=O)Cc4c(C)c5c(=O)[nH]n(C)c5[nH]c4=O)c3)c2n1
inhibition (PRVABC59, Concentration 49.95 uM, Number of replicates 2.0, Standard deviation 0.9685022100006885 %): 29.7%
inhibition (PRVABC59, Concentration 99.9 uM, Number of replicates 2.0, Standard deviation 0.32116033435216484 %): 54.1%

Cc1cc(CO)c2cccc(Cc3ccccc3C(=O)N3CCO[C@@H](CN)C3)c2n1
inhibition (PRVABC59, Concentration 99.9 uM, Number of replicates 2.0, Standard deviation 2.9992587541792743 %): -6.8%

O=Cc1ccc(N2CCC(C(=O)Nc3cc(Cl)c(F)cc3F)CC2)cc1
inhibition [1]: 26.1%

COc1ccccc1N1CCN(C(=O)c2cc(Cl)ccc2NS(=O)(=O)c2ccc(Oc3ccccc3Cl)cc2)CC1
inhibition [2]: 8.47%

O=Cc1ccc(N2CCC(C(=O)Nc3ncc(F)cc3Br)CC2)cc1
inhibition [1]: 19.1%

C[C@@H](NC(=O)OCc1ccccc1)C(=O)Nc1cccc(CN)c1
inhibition (PRVABC59, Concentration 49.5 uM, Number of replicates 2.0, Standard deviation 0.22300909071478295 %): -5.65%
inhibition (PRVABC59, Concentration 99.01 uM, Number of replicates 2.0, Standard deviation 0.06482809074333463 %): -3.85%
inhibition (PRVABC59, Concentration 198.0 uM, Number of replicates 2.0, Standard deviation 0.9413049329503056 %): -1.69%

CCOc1ccc(CNC(=O)c2cc(Cl)ccc2NS(=O)(=O)c2ccc(Oc3ccccc3Cl)cc2)cc1
inhibition [2]: 30.8%

Cc1cc(CO)c2cccc(Cc3cccc(C(=O)N4CCC(C(=O)O)CC4)c3)c2n1
inhibition (PRVABC59, Concentration 49.95 uM, Number of replicates 2.0, Standard deviation 0.6921367263576601 %): -3.78%
inhibition (PRVABC59, Concentration 99.9 uM, Number of replicates 2.0, Standard deviation 0.04719115192807187 %): -2.12%

Cc1cc(CO)c2cccc(Cc3cccc(C(=O)N4CC[C@@H](CO)C4)c3)c2n1
inhibition (PRVABC59, Concentration 49.95 uM, Number of replicates 2.0, Standard deviation 1.594011680945781 %): -6.14%
inhibition (PRVABC59, Concentration 99.9 uM, Number of replicates 2.0, Standard deviation 1.5520642713220405 %): 3.44%

Cc1cc(CO)c2cccc(Cc3cccc(C(=O)N4CCC(CN)CC4)c3)c2n1
inhibition (PRVABC59, Concentration 49.95 uM, Number of replicates 2.0, Standard deviation 0.3303341859864401 %): 94.6%
inhibition (PRVABC59, Concentration 99.9 uM, Number of replicates 2.0, Standard deviation 0.3198467013777773 %): 90.9%

Cc1cc(CO)c2cccc(Cc3ccccc3C(=O)N3CC[C@@H](O)C3)c2n1
inhibition (PRVABC59, Concentration 49.95 uM, Number of replicates 2.0, Standard deviation 0.18876460771228748 %): -8.95%
inhibition (PRVABC59, Concentration 99.9 uM, Number of replicates 2.0, Standard deviation 1.2164824655212059 %): -7.58%

Cc1cc(CO)c2cccc(Cc3ccccc3C(=O)N3CCC(CN)CC3)c2n1
inhibition (PRVABC59, Concentration 49.95 uM, Number of replicates 2.0, Standard deviation 5.668177927575499 %): 56.2%
inhibition (PRVABC59, Concentration 99.9 uM, Number of replicates 2.0, Standard deviation 1.410491152712613 %): 37.7%

Cc1cc(CO)c2cccc(Cc3ccccc3C(=O)N3CCC(C(=O)O)CC3)c2n1
inhibition (PRVABC59, Concentration 49.95 uM, Number of replicates 2.0, Standard deviation 1.0591789629357544 %): -4.89%
inhibition (PRVABC59, Concentration 99.9 uM, Number of replicates 2.0, Standard deviation 2.3071221964090083 %): -5.26%

O=C(N[C@H]1CC(=O)N(Cc2ccccc2)C1)c1cc(Cl)ccc1NS(=O)(=O)c1ccc(Oc2ccccc2Cl)cc1
inhibition [2]: 22%

Cc1cc(CO)c2cccc(Cc3cccc(C(=O)NCc4c(C)noc4C)c3)c2n1
inhibition (PRVABC59, Concentration 49.95 uM, Number of replicates 2.0, Standard deviation 0.6344586798768046 %): -2.24%
inhibition (PRVABC59, Concentration 99.9 uM, Number of replicates 2.0, Standard deviation 0.2674164432987103 %): 1.65%

O=C(c1cc(Cl)ccc1NS(=O)(=O)c1ccc(Oc2ccccc2Cl)cc1)N1CCN(C(=O)[C@H]2COc3ccccc3O2)CC1
inhibition [2]: 19.2%

Cn1cc(NC(=O)c2ccccc2C(F)(F)F)c(-c2ccccc2CO)n1
inhibition (PRVABC59, Concentration 49.5 uM, Number of replicates 2.0, Standard deviation 1.1938974234704913 %): -0.442%
inhibition (PRVABC59, Concentration 99.01 uM, Number of replicates 2.0, Standard deviation 1.523480341882225 %): 1.31%
inhibition (PRVABC59, Concentration 198.0 uM, Number of replicates 2.0, Standard deviation 2.1372444344514228 %): 2.85%

Cc1cc(Cl)c2cccc(N)c2n1
inhibition (PRVABC59, Concentration 49.95 uM, Number of replicates 2.0, Standard deviation 7.781875381379218 %): 5.79%
inhibition (PRVABC59, Concentration 99.9 uM, Number of replicates 2.0, Standard deviation 5.7320152302040395 %): 14.4%

Cc1cc(Cl)c2c(N)ccc(C)c2n1
inhibition (PRVABC59, Concentration 49.95 uM, Number of replicates 2.0, Standard deviation 1.4741281735170297 %): 80.8%
inhibition (PRVABC59, Concentration 99.9 uM, Number of replicates 2.0, Standard deviation 0.2024559271573544 %): 83.6%

Cc1cc(N)c2c(Cl)ccc(Cl)c2n1
inhibition (PRVABC59, Concentration 49.95 uM, Number of replicates 2.0, Standard deviation 14.266771188329304 %): -9.58%

O=Cc1ccc(N2CCC(C(=O)NCc3c(F)cc(F)c(F)c3F)CC2)cc1
inhibition (PRVABC59, Concentration 10.0 uM, Number of replicates 1.0): 22.5%

COc1ccc(CN2CCC(c3c[nH]c4cccnc34)CC2)cc1
inhibition (PRVABC59, Concentration 49.5 uM, Number of replicates 2.0, Standard deviation 0.21004326604655832 %): 0.598%
inhibition (PRVABC59, Concentration 99.01 uM, Number of replicates 2.0, Standard deviation 0.8142417098777236 %): 6.55%
inhibition (PRVABC59, Concentration 198.0 uM, Number of replicates 2.0, Standard deviation 1.1254172872302635 %): 14.8%

O=Cc1ccc(N2CCC(C(=O)N(Cc3cnn(-c4ccccc4)c3)C3CC3)CC2)cc1
inhibition [1]: 26.1%

Reference: ChEMBL document CHEMBL5606458, “ASAP - ZIKV NS2B-NS3 protease fluorescence single point” (2024)
